Compound activity (PubChem)
FLuc counter – qHTS profiling assay for firefly luciferase inhibitor/activator using purifed enzyme and Km concentrations of substrates (counterscreen for miR-21 project); Luciferin 4-monooxygenase (Photinus pyralis), P08659; purified FLuc, Km substrates, luminescence inhibition; Potency, µM (doses to about 57.5 µM), for the others: at the top dose activity change, negative = inhibition, hits mostly inhibitors; 360,000 compounds, 6.9% hits;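 also: plate controls were vehicle for no effect and reference inhibitor for full effect; nearly all actives have a fitted effect of over 55% in size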
Target sequence (P08659 whole entry, looked up): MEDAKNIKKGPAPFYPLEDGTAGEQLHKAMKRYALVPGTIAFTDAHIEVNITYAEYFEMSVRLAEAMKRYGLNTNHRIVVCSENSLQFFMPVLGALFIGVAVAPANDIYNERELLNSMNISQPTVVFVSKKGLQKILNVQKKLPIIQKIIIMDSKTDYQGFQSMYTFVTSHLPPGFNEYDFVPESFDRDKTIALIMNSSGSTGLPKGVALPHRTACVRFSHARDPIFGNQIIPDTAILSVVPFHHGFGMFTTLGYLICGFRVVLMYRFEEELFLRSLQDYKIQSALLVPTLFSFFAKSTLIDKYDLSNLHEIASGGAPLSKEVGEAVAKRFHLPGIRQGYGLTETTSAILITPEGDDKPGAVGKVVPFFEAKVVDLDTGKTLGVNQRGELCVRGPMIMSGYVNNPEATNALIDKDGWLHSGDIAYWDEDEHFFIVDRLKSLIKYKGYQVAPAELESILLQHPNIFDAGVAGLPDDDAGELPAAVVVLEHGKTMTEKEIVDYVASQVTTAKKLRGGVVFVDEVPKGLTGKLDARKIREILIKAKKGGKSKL
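Purified P. pyralis luciferase, 10 nM final, with Km-level 10 uM D-luciferin and 10 uM ATP in 50 mM Tris acetate pH 7.5, 10 mM Mg acetate, 0.01% Tween-20, 0.05% BSA; 6-point qHTS titration about 60 µM downward; luminescence read.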
SMN2 splice up – qHTS Assay for Enhancers of SMN2 Splice Variant Expression; HEK293 SMN2-luciferase splicing reporter, luminescence, 30-36 h; Potency, µM (highest dose often 46.1 µM), for the others: at the top dose activity change, positive = activation, actives largely listed as activators; 210,000 compounds, 2.8% hits; AID 1458, 2008; also: % of control where 0% means no effect; nearly all actives have a fitted effect of over 55% in size
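HEK293 cells carry an SMN2 minigene-luciferase reporter in which exon 7 inclusion puts luciferase in frame. Cells were seeded at 2000 cells/well, attached for 10-12 hours, then exposed to compounds for 30-36 hours at 37C before ONE-Glo luminescence.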
NPC1 promoter act – qHTS Assay for NPC1 Promoter Activators; Huh7 NPC1 promoter luciferase reporter, 24 h; Potency, µM (highest dose often 9.22 µM), for inactives: top-dose activation, actives largely listed as activators; 320,000 compounds, 2.4% hits; AID 485313, 2010; also: % of control where 0% means no effect; nearly all actives have a fitted effect of over 60% in size
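Stable NPC1-promoter luciferase Huh7 line; cpd (DMSO) 24 h, 37 °C, 5% CO2; Amplite luciferase reagent 10 min RT; luminescence readout. qHTS format.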
ELG1 genotox – qHTS screen for small molecules that induce genotoxicity in human embryonic kidney (HEK293T) cells expressing luciferase-tagged ELG1; HEK293T ELG1-luciferase reporter, luminescence, 16 h; Potency, µM (titrated, usually from 46 µM), for inactives: at the top dose activity change, positive = activation, most hits filed as activators; 330,000 compounds, 1.3% hits; also: % of control where 0% means no effect; nearly all actives have a fitted effect of over 60% in size
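ELG1-luciferase HEK293T cells, 2,000/well; compound pinned in; 16 hr, 37 °C, 5% CO2; ONE-Glo, 30 min RT; luminescence on CCD imager.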
Rab9 prom act – qHTS Assay for Rab9 Promoter Activators; Huh7 Rab9 promoter-luciferase reporter, luminescence, 24 h; 320,000 compounds, 2.8% hits; Potency, µM (top dose mostly 9.22 µM), for the others: top-dose activation, negative = inhibition, most hits filed as activators; also: % of control where 0% means no effect; nearly all actives have a fitted effect of over 60% in size
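Huh7 cells stably carrying Rab9 promoter–luciferase reporter, plated 1500 cells/well, compound added after 2 h and incubated 24 h at 37 °C; luciferase luminescence then read after 10 min with detection reagent.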
KinaseGlo FLuc – Counterscreen for Luciferase (Kinase-Glo TM) Inhibition; Kinase-Glo luciferase, ATP luminescence, 8 min; 200,000 compounds, 0.28% hits; Potency, µM (series often up to 38.3 µM), inactives show at the highest dose activity change, negative = inhibition, most hits filed as inhibitors; AID 1379, 2008; Luciferin 4-monooxygenase (Photuris pensylvanica), Q27757; also: % is scaled to controls: 0 for no effect and ±100 for the full control effect; nearly all actives have a fitted effect of over 60% in size
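Kinase-Glo luciferase light output from ATP and luciferin was measured with 10 uM ATP, within the enzyme's linear range. Buffer: 50 mM imidazole pH 7.2, 50 mM KCl, 7 mM MgCl2, 0.01% Tween 20, 0.05% BSA; luminescence read after 8 min at ambient temperature.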
* hit, by the source's call; ? = inconclusive; . = no result given; [ ] = remark or other dose. Hits are enriched below; roughly 7.4% of the tested compounds scored in any of these assays. Calls follow the shape of the dose curve; as a rule, active = well fitted curve in the direction sought with a large enough effect; inconclusive = small, poorly fitted or top-dose-only effect, or another doubt; inactive = no such curve, though single readings can be large; an effect the other way counts as inactive or inconclusive. Potency is read from the fitted curve at half-maximal effect.

SMILES	FLuc counter	SMN2 splice up	NPC1 promoter act	ELG1 genotox	Rab9 prom act	KinaseGlo FLuc
Nc1nc(-c2nc3ccccc3[nH]2)cs1	5.4µM*	16µM*	1.3µM*	2.1µM*	1.1µM*	-20%
COc1ccc(N2CCN(C(=O)c3cnc(N4CCOCC4)c4ccccc34)CC2)cc1	-5%	.	.	.	.	.
c1ccc(OCCCN2CCCC2)cc1	-1%	-23%	0%	-3%	-4%	3%
O=C(O)c1ccc(COc2ccc3ccccc3c2)o1	19µM*	.	?	?	?	.
Cc1ccc(NC(=O)CSc2nnc(-c3cc4occc4n3C)n2-c2ccccc2C)c(Cl)c1	6%	.	.	.	.	.
Cc1ccc(C(=O)Nc2nc(-c3ccc(F)cc3)cs2)o1	30µM*	.	13%	-1%	17%	.
O=C(CSc1nnc(CNC(=O)c2ccccc2F)o1)NC1CCCCC1	1%	.	-3%	-3%	-1%	.
O=C(Nc1nc(-c2ccccn2)cs1)c1ccc(Br)s1	19µM*	-96%	-3%	?	-3%	21%
O=C(Nc1cccc(-c2nn[nH]n2)c1)c1csc2c1CCCC2	11µM*	.	12%	3%	7%	.
CCOC(=O)c1c(C)c(-c2ccccc2)n(CC(=O)Nc2ccc(OCC)cc2)c1C	2%	-5%	.	.	.	.
COc1ccccc1NC(=O)COC(=O)c1c(C)nn(-c2ccccc2)c1C	7.6µM*	.	?	14%	?	.
COc1ccccc1CCNC(=O)C(=O)NCC(c1cccnc1)N1CCN(c2ccccc2)CC1 (configuration not stated)	2%	.	.	.	.	.
O=C(NC1CCCCC1)C(c1cccnc1)N(C(=O)c1csnn1)c1ccccc1 (configuration not stated)	1%	.	0%	-1%	-4%	.
Nc1cc(-c2ccccc2)nn1Cc1ccccc1	-7%	-44%	9%	0%	-8%	3%
CC(OC(=O)CNC(=O)c1sc2ccccc2c1Cl)C(=O)NC1(C#N)CCCCC1 (configuration not stated)	?	.	-2%	0%	-5%	.
Cc1cc(C)n(CCc2nc(-c3ccc(F)cc3)cs2)n1	-19%	.	-1%	-2%	6%	1%
Clc1cccc(/C=N/Nc2ncnc3ccccc23)c1	4.8µM*	?	?	?	4µM*	-8%
c1csc(-c2csc(-c3cccs3)n2)c1	12µM*	3%	20%	21µM*	?	-2%
Cc1cccc(NC(=O)c2ccc(-c3ccccc3)s2)c1	2.4µM*	?	.	.	.	.
CCOc1ccc(NC(=O)c2oc(=O)c3ccccc3c2-c2ccc(C)cc2)cc1	-1%	.	.	.	.	.
O=C(N/N=C/c1ccc2c(c1)OCO2)c1ccc(Cl)cc1Cl	?	.	2%	2%	3%	.
CSc1nc(N)c2ncn([C@@H]3O[C@H](COP(=O)(O)OP(=O)(O)OP(=O)(O)O)[C@H](O)[C@H]3O)c2n1	.	25%	.	.	.	?
CCc1c(C)nc2ncnn2c1Nc1ccc(C(C)=O)cc1	27µM*	16%	27%	18µM*	13%	3%
O=C(COC(=O)c1ccccc1Cc1ccccc1)Nc1ccc(SC(F)F)cc1	6µM*	.	?	?	2.8µM*	2%
O=C(O)c1ccccc1C(=O)Nc1cccc([N+](=O)[O-])c1	2%	.	-1%	3%	-3%	.
SMILES	FLuc counter	SMN2 splice up	NPC1 promoter act	ELG1 genotox	Rab9 prom act	KinaseGlo FLuc
O=C(NC(=S)NC1CCCCCCCCCCC1)c1cccnc1	0%	0%	0%	4%	3%	-4%
COc1ccc(S(=O)(=O)N2Cc3ccccc3CC2C(=O)Nc2nccs2)cc1OC (configuration not stated)	?	13µM*	12%	5.8µM*	16%	3%
O=C(Nc1nc(-c2cccs2)cs1)c1cc2ccccc2oc1=O	2.7µM*	11%	23%	5%	?	-2%
O=C(Nc1ccccc1)C(=O)c1cn(CC(=O)N2CCCCC2)c2ccccc12	13µM*	8%	6%	-1%	0%	-1%
COC(=O)c1cc(S(=O)(=O)N2c3ccccc3CC2C)cn1C (configuration not stated)	0%	.	-3%	-4%	-2%	.
O=C(Cn1ncc2c3ccccc3n(Cc3ccc(F)cc3)c2c1=O)NCCCN1CCCCC1	-4%	4%	.	.	.	.
CC(C)n1cnc2cc(NCc3nc4ccccc4n3C)ccc21	4.8µM*	2.8µM*	1.3µM*	15µM*	1.1µM*	?
COc1ccc(OC)c(NC(=O)c2cc(-c3ccc(Cl)s3)nc3ccccc23)c1	-2%	6%	.	.	.	.
Cc1ccc(Sc2ncccc2C(=O)NCc2cc([N+](=O)[O-])ccc2O)c(C)c1	8.5µM*	.	4µM*	?	4µM*	.
COc1ccc2[nH]c(=O)c(CN(C(=O)c3cccnc3)c3ccc(C)cc3C)cc2c1	-3%	.	-3%	-8%	-11%	.
CC(C)NC(=O)NC(=O)COC(=O)C1(C)CC1(Cl)Cl (configuration not stated)	-6%	8%	0%	4%	-5%	-3%
O=C(CCCc1ccc(-c2ccccc2F)cc1)Nc1ccc(O)cc1	.	?	.	.	.	-3%
CN1C(=O)C(C(=O)Nc2ccccc2F)c2ccccc21 (configuration not stated)	19µM*	8%	0%	-1%	3%	0%
CC(C)CCOc1ccc(Cn2c(=O)sc3ccccc32)cc1	-4%	-23%	.	.	.	.
CCOC(=O)CSC1=NC(=O)/C(=C/c2ccc(OC)cc2)S1	13µM*	-10%[1.84 µM]	-27%	?	-32%	-1%
CCc1ccc(-c2cc3c(=O)n(CC(=O)NCCCN4CCC(Cc5ccccc5)CC4)nc(C)n3n2)cc1	?	.	-2%	12%	1%	.
Cc1ccc(S(=O)(=O)NN=Cc2ccc(N3CCOCC3)cc2)cc1[N+](=O)[O-]	.	.	.	1%	.	.
c1ccc(-c2csc(N3CCCCCC3)n2)cc1	15µM*	?	10%	18µM*	19%	1%
